Screening results: PubChem, several laboratories
Sampled rows, rich in hits. Any-hit rate of the full collection: about 7.8%.
PostGolgi yeast: growth inhibition of a yeast mutant, post-Golgi transport screen; post-Golgi transport phenotypic cell assay; inhibition, % at 10 µM; actives 0.9% (n = 98,000);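 further: yeast cells grown in 1536-well plates; yeast grown about 18 h at 30C before absorbance read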
sEH activator: increases human soluble epoxide hydrolase activity; P34913; purified human sEH enzymatic activity, activator screen; activation, % at 2 µM; actives 0.04% (n = 91,000); AID 717; in the data active means activation above about 37%
Target sequence (P34913 whole entry, looked up): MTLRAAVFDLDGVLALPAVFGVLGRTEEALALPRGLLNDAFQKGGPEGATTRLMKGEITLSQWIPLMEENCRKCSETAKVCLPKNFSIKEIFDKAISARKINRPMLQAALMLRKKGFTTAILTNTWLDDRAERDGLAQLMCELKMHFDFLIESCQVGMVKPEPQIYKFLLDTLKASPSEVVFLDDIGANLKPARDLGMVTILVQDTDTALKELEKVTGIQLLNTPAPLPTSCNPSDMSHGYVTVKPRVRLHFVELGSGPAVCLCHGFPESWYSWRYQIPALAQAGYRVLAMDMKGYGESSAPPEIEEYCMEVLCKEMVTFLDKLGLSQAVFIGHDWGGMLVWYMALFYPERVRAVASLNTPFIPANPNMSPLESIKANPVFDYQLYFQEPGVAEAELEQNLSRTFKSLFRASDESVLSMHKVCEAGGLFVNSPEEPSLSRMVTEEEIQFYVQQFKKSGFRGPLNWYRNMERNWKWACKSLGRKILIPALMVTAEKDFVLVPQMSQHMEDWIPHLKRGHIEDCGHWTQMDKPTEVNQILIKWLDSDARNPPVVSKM
PostGolgi ctrl: inhibits growth of the yeast control strain | inhibition, % at 10 µM | actives 5% (n = 98,000) | efflux-deficient yeast background strain, growth absorbance A615, 16 h
sEH inh: blocks human soluble epoxide hydrolase activity; recombinant human sEH enzymatic activity assay; AID 707; actives 0.34% (n = 91,000); P34913; inhibition, % at 2 µM; in the data active means inhibition above about 80%
Cav32 inh: blocks human Cav3.2 T-type calcium channel | O95180 | Cav3.2-expressing cells, Fluo-4 calcium fluorescence FDSS; active compounds read low | B-score at 10 µM | actives 4% (n = 100,000);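 active means single-dose well whose peak fluorescence ratio is a statistical outlier from its plate by either plate-standardised score or position-corrected B-score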
Numbers without * were called inactive; nt = not tested or not shown. Unless noted, no stated cut-off is given here; in the data, active means inhibition above about 30%; inactive means the rest.

SMILES	PostGolgi yeast	sEH activator	PostGolgi ctrl	sEH inh	Cav32 inh
CC1CN(C(=O)Nc2ccc3snnc3c2)c2ccccc21 (centres undefined)	-0.6	nt	30.1*	nt	-1.89
COc1cccc(-c2csc(N3CCN(C(=S)Nc4ccccc4Cl)CC3)n2)c1	6.1	9.3	24.2	-6.0	-4.05*
O=C(Nc1ccc(F)cc1)NC1(C(=O)NCc2ccco2)CCCCC1	4.2	-7.6	31.5*	8.2	0.425
CCN(CC)C(=O)c1sc(NC(=O)C(Sc2ccccc2)c2ccccc2)c(C(=O)OC(C)C)c1C (centres undefined)	-5.7	1.7	8.1	0.3	-4.5*
CCOC(=O)Nc1cc(C)c(Cl)cc1OC	-3.1	-3.0	38.2*	2.6	-0.212
C=CCn1c(SCc2c(C)noc2C)nc2ccccc2c1=O	-5.2	14.5	15.9	-14.6	0.295
Cc1cccc(N2CCN(C(=O)C34CC5CC(CC(C5)C3)C4)CC2)c1C	-4.1	-7.1	51.3*	6.7	-1.24
O=C(NCc1cccc(Br)c1)C1CC(c2cc(C(F)(F)F)cc(C(F)(F)F)c2)=NO1 (centres undefined)	nt	nt	nt	nt	1
O=C1CC2(CON=C2c2ccc(F)cc2)C(=O)N1c1ccc(F)cc1 (centres undefined)	5.3	-3.1	32.9*	1.9	1.03
COc1cccc(NC(=O)C(=O)N/N=C/c2cc(C)n(-c3ccc(Cl)c(Cl)c3)c2C)c1	-1.6	2.7	-7.1	-1.3	-5.55*
O=C(Nc1ccccc1N1CCOCC1)C1Cc2ccccc2CN1C(=O)c1ccco1 (centres undefined)	8.7	-7.2	4.3	8.5	-0.224
Cc1ccc(OCn2c(=O)sc3ccccc32)cc1	5.9	-2.9	6.1	6.5	-1.43
N#Cc1nc(COc2ccc(F)cc2)oc1N1CCCC1	-3.4	2.9	4.7	-2.2	-2.27
CC1CCCCC1NC(=O)CSc1nnc(COc2ccccc2Cl)o1 (centres undefined)	-3.3	nt	8.5	nt	-0.597
CCn1c(SCc2nc(-c3ccccc3)no2)nc2ccccc21	-8.9	-7.1	21.7	5.9	-3.4*
O=c1ccc(Oc2nc(N3CCOCC3)nc(N3CCOCC3)n2)n[nH]1	1.6	22.9	4.4	-18.5	1.45
O=C(Cc1cccs1)N1CCN(c2ccc(F)cc2)CC1	nt	0.6	nt	-1.1	-2.11
O=[N+]([O-])c1ccc2c(c1)C(N1CCOCC1)/C(=C/COc1ccc(Cl)cc1Cl)O2 (centres undefined)	-1.9	-2.8	26.6	2.8	-3.62*
COc1cc(C)nc(N2CCC(C(=O)NC3CCCCC3)CC2)n1	-4.2	-64.5	11.7	65.0	1.03
COc1ccccc1N1CCN(C(=O)CSc2nc3ccccc3o2)CC1	33.5*	-8.0	7.8	5.5	0.0954
Cn1c(=O)oc2cc(S(=O)(=O)N3CCCC(C(=O)Nc4ccc5c(c4)OCCO5)C3)ccc21 (centres undefined)	17.7	-38.3	31.0*	40.4	nt
CC(/C=N/NC(=O)C(O)c1ccccc1)=C\c1ccccc1 (centres undefined)	-6.5	8.0	2.6	-3.6	-2
CC1CCN(S(=O)(=O)c2ccc3c(c2)C(=NO)c2cc(S(=O)(=O)N4CCC(C)CC4)ccc2-3)CC1	-2.9	nt	-8.4	nt	-3.5
O/N=C(\c1ccc(Cl)cc1)c1ncc(C(F)(F)F)cc1Cl	1.3	12.3	14.4	-15.5	-6.05*
COc1cc(C)c(C(C)C)cc1S(=O)(=O)n1cnc(C)c1	9.4	nt	13.0	nt	-4.79*
SMILES	PostGolgi yeast	sEH activator	PostGolgi ctrl	sEH inh	Cav32 inh
O=C(NCc1ccccc1)c1cccc(COc2ccccc2Cl)c1	1.8	-21.8	27.2	23.8	-6.53*
CC1(C)Cc2c(sc3c2c2ncnn2c2nnc(SCC(=O)NCc4ccco4)n32)CO1	-8.3	nt	14.6	nt	2.6
c1cc2c(cc1-c1cnc3n1CCC3)OCCO2	-5.5	-2.7	37.1*	6.5	-0.818
COc1ccc(OC)c(NC(=O)c2nnn(Cc3ccc(Br)cc3F)c2N)c1	-12.6	-15.1	31.2*	15.1	-0.738
O=C(Nc1ccccc1)N1CC=C(c2ccccc2)CC1	-11.1	-19.4	16.7	21.1	-0.99
C#CCOCCOCCOCCNc1nc(N2CCN(C(=O)Cn3cc(CC(C)O)nn3)CC2)nc(N2CCN(C(=O)[C@H](C)n3cc(CCCN=C(N)N)nn3)CC2)n1 (some centres undefined)	nt	nt	nt	nt	0.584
COc1ccc(CCNC(=O)C2=COCCO2)cc1	-4.8	12.9	4.2	-13.8	0.519
O=c1[nH]c(CSc2nnc(NCCCN3CCOCC3)s2)nc2cc(Cl)ccc12	6.0	1.6	4.9	0.5	0.556
COC(=O)[C@H](C)NC(=O)NC(C)CCc1ccccc1 (some centres undefined)	6.4	-6.1	35.8*	5.9	0.393
Cc1nn(-c2ccccc2)c2sc(C(=O)N3CCCCC3)cc12	-0.8	nt	22.5	nt	-1.57
O=c1c2nnn(Cc3ccccc3)c2ncn1-c1ccccc1	-2.5	-1.2	33.9*	-2.2	0.255
N#Cc1c(N)nc(SCc2ccncc2)c(C#N)c1-c1cccs1	-1.9	nt	48.6*	nt	-1.25
Cc1nn(-c2ccccc2)c2sc(C(=O)N3CCc4ccccc4C3)cc12	-0.5	nt	44.8*	nt	-1.93
COc1ccc(-c2nc3ccccc3n2Cc2ccccc2)cc1	19.6	1.6	55.4*	-2.9	-9.91*
O=C(Nc1cc(Cl)cc(Cl)c1)C(NCCO)c1ccccc1 (centres undefined)	6.7	nt	1.0	nt	0.0308
Nc1nc(N2CCOCC2)cc(=O)[nH]1	-6.5	-9.3	6.5	8.9	nt
COc1ccc(CNC(=O)c2cccc3c2C(=O)N(Cc2cccnc2)C3)cc1	5.5	nt	5.5	nt	0.551
O=C(Nc1nccs1)c1cc(N2CCOCC2)nc2ccccc12	-1.4	2.4	33.9*	-2.8	0.542
COc1ccc(-c2nc(NC(=O)Cn3ccc(C(F)(F)F)n3)sc2C)cc1	-8.4	-14.3	19.8	15.5	-7.56*
Cc1nc(N2CCN(c3ccccc3)CC2)nc2c1C(=O)CC(C)C2 (centres undefined)	0.3	0.2	37.3*	-0.8	-2.11
O=C(NC1CCCCC1)C(c1ccccc1)N(Cc1ccco1)C(=O)Cn1cnc2ccccc21 (centres undefined)	1.3	nt	12.7	nt	-5.9*
Cc1cccc(N2C(=O)CC(Sc3nnc(C)s3)C2=O)c1 (centres undefined)	nt	7.5	nt	-2.0	0.437
Cc1cc(N2CCCCC2)nc2ccc(NC(=O)c3ccc(Br)o3)cc12	4.8	2.4	-21.5	-6.9	-4.92*
CCOc1ccc2[nH]c(=O)c(CN(CC3CCCN3CC)C(=O)NCc3ccccc3)cc2c1 (centres undefined)	0.7	nt	1.8	nt	-0.621
O=C(CSc1nc2sc3c(c2c(=O)n1-c1ccccc1)CCCC3)NCc1ccco1	-1.1	-0.3	31.6*	0.0	nt
C=CCn1c(SCc2c(Cl)cccc2Cl)nnc1-c1cccnc1	-4.9	-1.7	5.9	0.8	0.396
O=C(C1=C[C@@H](c2ccccc2)C[C@@H](OCCCCO)O1)N1CCOCC1	nt	nt	nt	nt	0.662
